Test results reported in PubChem BioAssay AID624483 (NMMLSC, 2012).
About 11,000 (3.1%) of roughly 360,000 compounds were called active. About 2% were inconclusive and are not listed. Cut-off read from the data, not from the text of the source: active = fluorescence intensity above about 16000; inconclusive = no clear call, values can overlap the other calls; inactive = below that. For the sample, actives were picked, then their nearest neighbours and some compounds at random.

assay: compound fluorescence in toxin protease inhibitor counterscreen, primary screen, artefact control for toxin protease inhibitor project, biochemical, multiplex microsphere, HTS (AID 624483); settings: compound autofluorescence counterscreen, microsphere flow cytometry; stronger effect = higher value

SMILES	fluorescence intensity
Cc1ccc(CNC(=O)c2ccccc2CCc2ccccc2)cc1	13000 (inactive)
Cc1cnc(NC(=O)C2CCCC2)s1	3280 (inactive)
CCOC(=O)C1(CCOc2ccccc2)CCN(Cc2cc(OC)cc(OC)c2)CC1	3960 (inactive)
CCCNC(=O)C1(C)CCCN(Cc2cccc(C(F)(F)F)c2)C1 (centres undefined)	3060 (inactive)
COc1ccccc1CNC(=O)c1cc(-c2cc(Cl)ccc2C)n[nH]1	3000 (inactive)
CCN(CC(=O)Nc1ccc2c(c1)OCCO2)Cc1cc(=O)oc2cc(C)c(C)cc12	10100 (inactive)
Brc1cc(Br)c(Oc2cc(Br)c(Br)cc2Br)cc1Br	5260 (inactive)
CCN(c1ccccc1)S(=O)(=O)c1ccc(N)cc1	5250 (inactive)
O=S(=O)(NC1CCCCC1N1CCC(O)CC1)c1ccc(Cl)cc1 (centres undefined)	38100 (active)
CC1Cc2[nH][nH]c(=O)c2C(C2CCCC2)O1 (centres undefined)	6280 (inactive)
COc1ccc2oc(=N)c(C(=O)Nc3ccc(Br)cc3)cc2c1	2900 (inactive)
O=S1(=O)CC(N2CCC(Cc3ccccc3)CC2)CN1Cc1ccccc1 (centres undefined)	6300 (inactive)
Cc1ccn(CC(=O)NC2CCCN(Cc3ccccc3F)C2)n1 (centres undefined)	3870 (inactive)
CC(=O)N1CCN(Cc2cc(=O)oc3cc(C)ccc23)CC1	5400 (inactive)
Cn1nnnc1SCC(=O)N1CCN(Cc2ccccc2)CC1	19800 (active)
CCc1nc2ccc(C(=O)Nc3cccc(OC)c3)cn2c1N(CCC(C)C)CCN(C)C	3940 (inactive)
Cc1nc2ncnn2c(C)c1CCC(=O)N1CCN(C(=O)c2ccco2)CC1	23100 (active)
Cc1cc(NC(=O)Nc2ccc(Cl)cc2)n(-c2ccccc2)n1	5820 (inactive)
CCOc1cc(C2C(C(=O)OC)=CN(C3CCCC3)C=C2C(=O)OC)cc(Br)c1O	8950 (inactive)
Cc1cc2ncn(CCCCOc3ccccc3)c2cc1C	17400 (active)

SMILES	fluorescence intensity
NC(Cc1ccc(F)cc1)c1csc(Nc2nncc3ccccc23)n1 (centres undefined)	3900 (inactive)
Clc1ncn(CCOc2ccccc2)c1Cl	3990 (inactive)
O=C(NCc1ccccn1)[C@@H]1CCCN1C(=O)[C@@H]1CCCN1C(=O)c1ccccc1	5750 (inactive)
Clc1ccc(Cl)c(Oc2ccc(Oc3nc(Cl)ccc3Cl)cc2)n1	16400 (active)
O=C(c1cc(C2CCCCN2S(=O)(=O)c2ccccc2)on1)N1CCOCC1 (centres undefined)	3020 (inactive)
COc1cccc(CNC(=O)c2cccnc2Sc2ccc(Cl)cc2)c1	5920 (inactive)
CCOC(=O)C1CCN(C(=O)Nc2ccc(Cl)cc2)CC1	2770 (inactive)
C#CCOc1ccccc1/C=C1/C(=O)ON=C1C	4290 (inactive)
CC(C)CCNC(=O)C(C)N(C(=O)Cn1nnc(-c2ccc(F)cc2)n1)C1CCCC1 (centres undefined)	23500 (active)
O=C(Nc1ccc(C(=O)N2CCOCC2)cc1)Nc1cccc(C(F)(F)F)c1	6040 (inactive)
O=C(Cc1coc2ccc3ccccc3c12)NCc1cccs1	1980 (inactive)
CC(Nc1nc(N2CCOCC2)nc2ccccc12)c1ccccc1 (centres undefined)	4260 (inactive)
CC(=O)Nc1cc(C(=O)O)ccc1S(=O)(=O)c1ccc(Cl)cc1	22400 (active)
NC(=O)c1c(NC(=O)CSc2nnc(-c3ccco3)n2N)sc2c1CCCC2	2490 (inactive)
CS(=O)(=O)/C(C#N)=C/c1cccn1S(=O)(=O)c1ccc([N+](=O)[O-])cc1	5100 (inactive)
CCC(CC)C(=O)N1CCN(c2cccc(C)c2C)CC1	2200 (inactive)
O=C(O)CSc1nnc(-c2ccc3c(c2)OCO3)n1-c1ccccc1	2040 (inactive)
Cc1ccccc1C(=O)NNC(=O)CN1C(=O)c2ccccc2C1=O	2780 (inactive)
CC(C)(C)NC(=O)CN(Cc1cccs1)C(=O)CNS(=O)(=O)c1ccccc1	22000 (active)
Cc1ccc(NC2CCCN(C(=O)CCc3cn[nH]c3)C2)cc1C (centres undefined)	4290 (inactive)

SMILES	fluorescence intensity
COc1ccc(-c2cc(=O)oc3cc(OC(C)C(=O)NCC4CCC(C(=O)O)CC4)ccc23)cc1 (centres undefined)	6030 (inactive)
Cc1ccc(CNC(=O)C2CCN(S(=O)(=O)c3ccc4nc5c(c(C(=O)O)c4c3)CC(C)CC5)CC2)cc1 (centres undefined)	5690 (inactive)
O=C(CN1C(=O)NC(Cc2ccccc2)(Cc2ccccc2)C1=O)NCC1CCCCC1	20200 (active)
Cc1ccc(S(=O)(=O)NCc2nc3ccccc3c(=O)n2N)cc1	23000 (active)
O=C(COc1ccc2c(C(F)(F)F)cc(=O)oc2c1)Nc1ccc2c(c1)OCCO2	23100 (active)
Cn1c(SCC(=O)c2cccs2)nnc1-c1ccco1	8030 (inactive)
O=C(NCCO)c1cccc(-c2cccc3nccn23)c1	3960 (inactive)
Nc1ccccc1-c1nc2ccncc2[nH]1	3770 (inactive)
CS(=O)(=O)N(CC(=O)N1CCN(Cc2ccccc2)CC1)c1ccc2c(c1)OCCO2	23300 (active)
O=C(NC1CCCCCCC1)c1cccs1	3700 (inactive)
COc1ccc(CNc2nc(NCc3ccc(OC)cc3)c3ncn(C4CCCC4)c3n2)cc1	4490 (inactive)
CCN(c1ccccc1)S(=O)(=O)c1ccc(C(=O)Nc2ccccc2OC)cc1	3100 (inactive)
CC(C)C(C)NC(=O)COc1ncnc2ccccc12 (centres undefined)	2080 (inactive)
CCCCC[C@@H]1C=C(C(=O)OCC)[C@H](c2ccccc2)N1S(=O)(=O)c1ccc(C)cc1	6420 (inactive)
COc1ccc(N(Cc2cc3ccc(C)cc3[nH]c2=O)S(=O)(=O)c2ccccc2)cc1	4310 (inactive)
Brc1ccc(-c2nnc(-c3ccccc3)o2)o1	24200 (active)
CCc1ccc2c(c1)NC(=O)C2(C)Cc1ccc(OC(F)(F)F)cc1 (centres undefined)	2900 (inactive)
CC(=O)Nc1c2c(nn1-c1cccc(C)c1)CSC2	5830 (inactive)
COc1ccc(NC(=O)c2oc3ccc(S(=O)(=O)N4CCOCC4)cc3c2C)cc1	4190 (inactive)
